# Compound activity (PubChem BioAssay)
# Nrf2 ARE act: qHTS of Nrf2 Activators. AREc32 ARE-luciferase reporter (MCF7-derived line), luminescence, 24 h. Potency, µM (series often up to 46.1 µM), usual class: activators. 410,000 compounds, 0.31% hits; further: nearly all actives have a fitted effect of over 65% in size
#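 Luminescent ARE reporter assay in AREc32_Fluc cells: overnight plating at 37 deg C, 24 hr compound incubation, Steady-Glo added, 30 min RT before reading.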
# A549 tox: Nrf2 qHTS screen for inhibitors: counterscreen for cytotoxicity; 390,000 compounds, 0.16% hits; A549 ARE-Fluc cells, CellTiter-Fluor viability, 18-24 h; Potency, µM (highest dose often 46 µM), usual class: inhibitors
#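 A549 ARE_Fluc cells in 5% FBS OPTI-MEM were exposed to compounds in concentration-response for 18-24 h at 37 deg C. Viability was read by CellTiter-Fluor fluorescence (Ex 405/Em 525) after 30 min, before the luciferase read.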
# Apoferritin bind: qHTS Assay for Identification of Novel General Anesthetics; Ferritin light chain (Equus caballus), P02791; 350,000 compounds, 0.074% hits; apoferritin/1-aminoanthracene competitive binding, fluorescence; Potency, µM (top dose mostly 77.5 µM), hits mostly inhibitors; further: nearly all actives have a fitted effect of over 20% in size
# Target sequence (P02791 2-175 limits assumed): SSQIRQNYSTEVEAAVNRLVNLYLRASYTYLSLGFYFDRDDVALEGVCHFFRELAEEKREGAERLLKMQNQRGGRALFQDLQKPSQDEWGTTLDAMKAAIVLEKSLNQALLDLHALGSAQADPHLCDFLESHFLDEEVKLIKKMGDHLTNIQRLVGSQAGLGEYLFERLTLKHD
#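 In PBS, apoferritin at 10 uM is loaded with 1-AMA from a 50% saturated solution. After 10 min of compound exposure at ambient temperature, reduced 535 nm fluorescence indicates probe displacement.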
# Nrf2 block: Nrf2 qHTS screen for inhibitors; A549 ARE-Fluc reporter, luciferase luminescence, 18-24 h; Potency, µM (titrated, usually from 46 µM), most hits filed as inhibitors; 360,000 compounds, 2.1% hits; further: nearly all actives have a fitted effect of over 60% in size
#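 A549 ARE_Fluc cells (5000/well, 5% FBS OPTI-MEM) pre-incubated 2 h, then treated with compounds 18-24 h at 37C/5% CO2 in concentration-response. CellTiter-Fluor viability read first; BugLite luciferase luminescence after 15 min at room temperature gives Nrf2 activity.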
# IDH1 R132H inh: qHTS for Inhibitors of mutant isocitrate dehydrogenase 1 (IDH1): qHTS; IDH1-R132H enzyme, NADPH consumption, diaphorase/resazurin fluorescence; 390,000 compounds, 0.093% hits; Potency, µM (top dose mostly 76.6 µM), most hits filed as inhibitors; Isocitrate dehydrogenase [NADP] cytoplasmic (Homo sapiens), O75874; further: nearly all actives have a fitted effect of over 65% in size
# Target sequence (O75874 whole entry R132H, stated change not applied): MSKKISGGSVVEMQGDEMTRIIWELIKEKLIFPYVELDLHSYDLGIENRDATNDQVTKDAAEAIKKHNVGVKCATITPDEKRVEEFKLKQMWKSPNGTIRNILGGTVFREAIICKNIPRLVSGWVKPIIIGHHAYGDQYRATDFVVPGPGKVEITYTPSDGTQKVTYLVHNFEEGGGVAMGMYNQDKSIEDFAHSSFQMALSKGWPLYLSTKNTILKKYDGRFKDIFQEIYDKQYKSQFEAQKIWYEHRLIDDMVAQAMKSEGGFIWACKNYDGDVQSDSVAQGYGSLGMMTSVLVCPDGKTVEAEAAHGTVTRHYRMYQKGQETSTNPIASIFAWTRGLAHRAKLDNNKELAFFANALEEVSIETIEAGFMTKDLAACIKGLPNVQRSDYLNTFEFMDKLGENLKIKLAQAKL
#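 IDH1-R132H (0.5 ug/mL) preincubated 30 min with compound, then NADPH (0.016 mM) and alpha-KG (2 mM) added; 80 min at RT, pH 7.5. Remaining NADPH coupled via diaphorase/resazurin to fluorescence (540/590 nm); concentration-response curves normalized to no-enzyme control.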
# Giardia killer: Small Molecules that selectively kill Giardia lamblia: qHTS; activity change, % at 7.66 µM, hits read low; 340,000 compounds, 0.15% hits; Giardia lamblia trophozoite viability; in the data active means activity change below about -80%; inconclusive means between about -30% and that limit;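 further: parasites exposed to compound for two days anaerobically before the ATP read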
#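 Viability, read as ATP luminescence: trophozoites at 100 cells/well, compound added, 48 hrs anaerobic at 37 deg C, then 15-30 min room-temperature development before reading.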
# A number is an active result; . = inactive; ? = inconclusive; / = not tested or not shown; [ ] = another dose, or the depositor's remark. Only some compounds are listed: those with a hit (about 2.3% of all), similar ones and a draw of the others. Unless noted, the call rests on the fitted dose curve; in most records, active means well fitted curve in the direction sought with a large enough effect; inconclusive means small, poorly fitted or top-dose-only effect, or another doubt; inactive means no such curve, though single readings can be large; an effect the other way counts as inactive or inconclusive.
SMILES,Nrf2 ARE act,A549 tox,Apoferritin bind,Nrf2 block,IDH1 R132H inh,Giardia killer
CCN(CC)C(=O)Cn1ncc2c([nH]c3ccccc32)c1=O,.,.,.,.,.,/
O=[N+]([O-])c1ccc(Cl)c(C[n+]2cccc3ccccc32)c1,.,.,.,12µM,.,.
Cc1ccc(-c2nc3ccc(Br)cn3c2CC(C)(C)C)cc1,.,/,/,/,.,/
O=C1N[C@@H](Cc2ccccc2)COC(=O)[C@H](Cc2ccc(F)cc2)CC/C=C/C[C@H]1CC(=O)N(CCO)Cc1ccccc1,.,.,/,23µM,.,.
N#Cc1c(N)[nH]c2ccc(Sc3ccccc3)cc12,.,.,/,?,.,.
COc1ccc(-c2nc3ccccc3c(=O)n2Cc2ccc(CNC(=O)CO)cc2)cc1COc1ccc(NC(C)=O)cc1,/,.,/,?,/,/
O=C(Nc1ccccc1OCc1cc(=O)n2ccccc2n1)c1cccc(Br)c1,.,.,.,/,.,/
COC(=O)[C@@]1(Cc2ccc(OC)cc2)[C@H]2c3cc(C(=O)N4CCCC4)n(CCn4cc([N+](=O)[O-])nc4C)c3C[C@H]2CN1C(=O)c1ccccc1,.,.,.,.,.,-83
Nc1c(Cl)ncnc1N/N=C/c1cccnc1,.,.,.,.,.,.
COc1ccc(CN(Cc2ccccc2)C(=O)C2CC2)cc1COc1ccc(NC(C)=O)cc1,/,.,/,20.6µM,/,.
Cc1cc(C)c(/C=C/c2onc(C)c2S(=O)(=O)N2CCC(C(=O)NCc3ccco3)CC2)c(C)c1,.,.,.,/,.,/
CN(Cc1ccc(F)cc1)C(=O)c1cccc(S(=O)(=O)N2CCN(c3ccc(F)cc3)CC2)c1,.,.,/,18µM,.,.
O=C1c2cccc(NCCCNCCO)c2C(=O)c2cccc(NCCCNCCO)c21,.,18µM,/,?,.,.
COc1ccc(Cn2c(C(=O)O)c(CNCc3cccs3)c3ccc(C)cc32)cc1,.,?,.,.,.,/
O=c1cc(-c2ccccc2)n2c(SCc3ccccc3Cl)nnc2[nH]1,.,.,.,/,.,/
COc1cccc([C@H]2Oc3ccc(OC)cc3/C(=N\O[C@@H](C)c3cn([C@H](CO)Cc4ccccc4)nn3)[C@@H]2O)c1,/,/,.[15.3 µM],/,/,/
Cc1nn(Cc2ccc(Cl)cc2)c(C)c1NC(=O)c1cc(C(C)C)on1,.,.,.,.,.,.
CCOc1ccc(C2C(C(=O)Nc3ccccc3)=C(C)Nc3nc(-c4ccccc4Cl)nn32)cc1OC (configuration not stated),.,.,.,?,.,/
O=C1CC(C(=O)Nc2ccc(F)cc2)S/C(=N\N=C\c2ccco2)N1 (configuration not stated),11µM,.,.,.,.,.
N/C(=N\OC(=O)c1cccc(Cl)c1)c1ccncc1,11µM,.,.,.,.,.
CCN(CC(=O)Nc1c(F)cccc1F)C(=O)c1cccc(S(=O)(=O)N2CCCc3ccccc32)c1,.,?,/,26µM,.,.
N#Cc1ccccc1NC(=O)C(=O)NCCc1csc(-c2ccc(F)cc2)n1,.,.,.,/,.,/
CC(C)Sc1ncc(Cl)c(C(=O)Nc2nc3ccc(S(C)(=O)=O)cc3s2)n1,.,?,.,.,.,/
C/C(CCN1CCCCc2nc(C)c(C)cc21)=N\OC[C@@H](O)COCc1ccco1,/,/,.[15.3 µM],/,/,/
O=C1CC(c2ccccc2)Cc2[nH]c(=O)c(C(=O)Nc3ccc(F)cc3)cc21 (configuration not stated),.,.,.,/,.,/
SMILES,Nrf2 ARE act,A549 tox,Apoferritin bind,Nrf2 block,IDH1 R132H inh,Giardia killer
CC1=NOC(=O)/C1=C\c1ccc(-c2ccc(Br)cc2C(=O)O)o1,.,.,.,.,.,.
CC[n+]1c(/C=C/c2ccc(OC)c(OC)c2)ccc2ccccc21,.,.,.,?,.,.
CCc1nnc(NS(=O)(=O)c2ccc(Nc3ccc([N+](=O)[O-])c4nonc34)cc2)s1,.,23.1µM,?,.,.,.
COc1ccc(C2Nc3ccccc3C(=O)N2Cc2ccccc2C)cc1COc1ccc(NC(C)=O)cc1 (configuration not stated),/,.,/,?,/,/
CNS(=O)(=O)c1cccc(C(=O)OCC(=O)c2ccc[nH]2)c1,.,.,/,.,.,.
CC(C(=O)Nc1ccc(F)c(Cl)c1)N1Cc2ccccc2C1=O (configuration not stated),.,.,.,.,.,/
Fc1ccc(N2CCN(c3ncnc4c3nnn4Cc3ccccc3Cl)CC2)cc1,.,.,/,13µM,.,.
CC(=O)Nc1cc(C(=O)OCC(=O)c2ccc(Cl)cc2Cl)ccc1C,.,.,.,?,.,.
Cc1ccc(Nc2ncnc3nc[nH]c23)cc1,/,.,/,?,/,.
Cc1cc(C)c(C(O)c2ncc(-c3ccccc3F)[nH]2)c(C)c1 (configuration not stated),.,/,/,/,/,/
CCCC(=O)NC(=S)Nc1ccc(S(=O)(=O)Nc2ccc(OCC)cc2)cc1,.,18.4µM,.,7.31µM,.,.
O=C1CC(c2cccc([N+](=O)[O-])c2)c2cc3c(cc2N1)CCC3 (configuration not stated),.,?,.,15µM,.,.
Cc1ccc(-n2nc(C)c3c(C(F)(F)F)cc(-c4cccnc4)nc32)cc1C,.,.,.,.,.,/
Cc1ccc(-n2nnnc2Sc2ccc(S(=O)(=O)NCCN(C)C)cc2[N+](=O)[O-])cc1,?,6.5µM,.,10µM,.,.
CCOCCCN(Cc1ccco1)S(=O)(=O)c1cc2c(cc1Cl)NC(=O)CO2,.,.,.,/,.,/
COc1ccc(C(=O)Nc2ccc(S(=O)(=O)N3CCc4ccccc43)cc2)cc1,.,.,/,15µM,.,.
COc1ccc(/C=N/NC(=O)c2cc3cc(OC)c(OC)cc3[nH]2)cc1,.,.,.,20.6µM,.,.
O=C(Nc1ccc(Cl)cc1)C1CCN(S(=O)(=O)c2ccc(Br)s2)CC1,.,.,.,23µM,.,/
CCCN1CCCc2cc(CN)ccc21,.,.[1.84 µM],.,9.2µM,.,.
Cc1ccc(NC(=O)CSc2ccccc2NC(=O)c2ccccc2Cl)cc1Cl,.,?,.,26µM,.,.
COCCNC(=O)C1(C)CCCN(Cc2ccc(Cl)c(Cl)c2)C1 (configuration not stated),.,/,/,/,/,/
Cc1cccc(N2CCN(C(=O)Cn3ncc4c([nH]c5ccccc54)c3=O)CC2C)c1 (configuration not stated),.,.,.,.,.,/
CCOC(=O)C1CCN(S(=O)(=O)c2cc(-c3onc(C)c3C)ccc2C)CC1,.,.,.,.,.,/
CC(=O)N1c2ccc(C)cc2Sc2c1ccc1ccccc21,.,.,/,.,.,.
Cc1ccc(C(=O)Nc2ccccc2N2CCCCC2)cc1[N+](=O)[O-],.,.,.,12µM,.,?
